# Screen size: about 280,000 compounds; about 100 (0.036%) were called active. Roughly 11% stayed inconclusive and do not appear here. This excerpt belongs to a sample that is enriched for actives. Values without a mark were called inactive. The call rests on the fitted dose curve; in most records, active means well fitted inhibition curve with a large enough effect in the signal ratio, with a control signal flat (not every such curve was filed as active); inconclusive means small, poorly fitted or top-dose-only effect, or effect the other way, or a change in a side signal; inactive means no such curve, though single readings can be large or run the other way; the % refers to the signal ratio.
# Biological target: Muscleblind-like protein 1 (Homo sapiens) (UniProt Q9NR56)
# Assay: qHTS Assay for Inhibitors of MBNL1-poly(CUG) RNA binding
# Conditions: TR-FRET MBNL1-His/biotin-(CUG)12 binding, 665/545 ratio; series mostly up to 57.5 µM; activity change, negative = inhibition: at the top concentration
# From the text: NIH Chemical Genomics Center [NCGC] NIH Molecular Libraries Probe Production Centers Network [MLPCN] MLPCN Grant: R03 MH087421-01 Assay Submitter (PI): Charles Thornton NCGC Assay Overview: Expanded CTG repeats in the 3' untranslated region of the DM protein kinase (DMPK) gene causes type I myotonic dystrophy (DM1). DM1 is a multi-systemic disease with a prevalence of 1/7000. Clinical features include myotonia, progressive muscle weakness and wasting, cardiac arrhythmia, insulin resistance, hypersomnolence, cataracts, and other symptoms. The pathogenic effect of expanded CTG repeats stems from deleterious effects of the mutant transcript. CUGexp mRNA accumulates in nuclear foci and sequesters proteins of the muscleblind family, of which MBNL1 is the most common family member in skeletal muscles. The binding interaction between MBNL1 and CUGexp tracts leads to deregulation of alternative splicing and is therefore a key molecular step in the pathogenesis of DM1. To target this binding interaction, we optimized a protein-RNA binding assay in 1536-well format for identification of small molecule inhibitors of biotinylated (CUG)12 and his-tagged MBNL1 binding. Protein-RNA complex of MBNL1-His and Biotin-(CUG)12 captures the detection reagents terbium-labeled anti-His antibody and streptavidin conjugated XL665. This brings the terbium label within close proximity to XL665 to allow time-resolved fluorescence resonance energy transfer (TR-FRET). Inhibitors of MBNL1-(CUG)12 binding will disrupt TR-FRET.
# NCGC Assay Protocol Summary: This is a TR-FRET binding assay with MBNL1-His and Biotin-(CUG)12 RNA. The assay uses a ratiometric measurement. In the presence of MBNL1-(CUG)12 complex, the excitation energy is transferred to the XL665 acceptor label, causing emission at 665nm, while the 545nm donor signal […]. Data were normalized to the controls for basal activity (buffer only) and 100% activity (with MBNL1-(CUG)12). […] The final titration was 92 nM to 58 uM. (3) Add 1 ul of terbium labeled anti-His antibody (0.055 ng/ul final concentration) (4) Add 1 ul of streptavidin-XL665 (5 nM final concentration) (5) Incubate 60 min at room temperature (6) Detect the assay plate in a EnVision plate reader (PerkinElmer) with Ex=340 nm, Em1=665 nm and Em2=545 nm. Keywords: mytonic dystrophy type I, DM1, muscleblind like 1, MBNL1, CUG expansion, protein-RNA binding inhibitor, high throughput screening, MLSMR, MLSCN, NIH Roadmap, qHTS and NCGC
# On the % scale 0 is the no-effect control and ±100 the full control effect; potency means the concentration at half of the fitted maximal effect.
# Chain of Muscleblind-like protein 1 (Homo sapiens) (Q9NR56 whole entry, looked up): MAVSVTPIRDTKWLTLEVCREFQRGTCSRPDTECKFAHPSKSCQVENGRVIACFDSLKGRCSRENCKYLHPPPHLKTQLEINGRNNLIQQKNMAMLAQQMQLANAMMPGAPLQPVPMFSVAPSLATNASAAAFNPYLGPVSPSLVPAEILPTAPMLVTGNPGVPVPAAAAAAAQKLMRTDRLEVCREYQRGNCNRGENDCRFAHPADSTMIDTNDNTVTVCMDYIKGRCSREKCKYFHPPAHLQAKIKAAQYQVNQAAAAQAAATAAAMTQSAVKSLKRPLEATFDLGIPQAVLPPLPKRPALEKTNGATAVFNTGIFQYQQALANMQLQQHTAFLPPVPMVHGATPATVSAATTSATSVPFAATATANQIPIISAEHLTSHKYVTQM
SMILES,"activity change, negative = inhibition",Potency
Cc1ccc(OCC(=O)Nc2ccc(C(=O)O)cc2NC(=O)COc2ccc(C)c(C)c2)cc1C,6.17%,
Cc1sc2ncn(CC(=O)NCCN(C)C)c(=O)c2c1S(=O)(=O)N1CCC(C)CC1,-4.22%,
CCC1Sc2ccc(S(=O)(=O)CCC(=O)NCc3cccs3)cc2NC1=O (stereo unspecified),5.1%,
Cc1cc(=O)[nH]c(Nc2cccc(Br)c2)n1,-10%,
CCCC(=O)N1CCN(c2nnc(-c3ccc(C)cc3)c3ccccc23)CC1,15%,
CCCCn1c(-c2cccc(C)c2)nc2cc3[nH]c(=O)c(C(C)C)nc3cc21,24.5%,
CCC(C)[C@H](NC(=O)N1CCn2c1nc1ccccc12)C(=O)NCc1ccc(OC)cc1 (stereo partly specified),-2.53%,
CCCOc1ccc(C2=CSC3=NCCN23)cc1Cl,-1.02%,
C[C@H]1[C@H]2c3nc4ccccc4n3C[C@H]1ON2C1CCCCC1,-0.651%,
Cc1ccc2nc(-c3ccncc3)cc(C(=O)Nc3ccncc3)c2c1,20.1%,
CC(=O)N1CCN(c2ccccc2NC(=S)NC(=O)c2cc3ccccc3o2)CC1,4.92%,
COc1ccc(CN(C)C(=O)Cc2ccsc2)c(OC)c1OC,0.57%,
COc1cccc(NC(=O)Cn2cnc3sc(C)c(S(=O)(=O)N4CCN(C)CC4)c3c2=O)c1,,31.6 µM (active)
CC(C)c1ccc(S(=O)(=O)N2CCN(C(=O)c3ccc(N4CCCC4)c([N+](=O)[O-])c3)CC2)cc1,-3.33%,
Cc1ccc(OCC(=O)Nc2ccc(N3CCN(C(=O)c4ccco4)CC3)cc2)c(C)c1,-0.689%,
Nc1nc(Nc2ccccc2F)nc(NC2CCCCC2)c1[N+](=O)[O-],-5.13%,
COc1ccc(NC(=O)c2cc([N+](=O)[O-])ccc2NC(=O)CNC2CCCCC2C)c(OC)c1 (stereo unspecified),18.6%,
O=C(Nc1ccncc1)Nc1ccc(F)cc1,-18.5%,
CN(CC(=O)Nc1ccc(F)cc1)C(=O)c1ccc(-c2ccc(Cl)cc2)o1,8.57%,
Cc1c(C)c2ccc(OCC(=O)N3CCN(c4cccc(Cl)c4)CC3)cc2oc1=O,2.33%,
O=[N+]([O-])c1ccc(O)c(/C=N/Nc2ccccc2[N+](=O)[O-])c1,4.22%,
Cc1cc(C)c(SCCc2ccncc2)c(C)c1,0.435%,
COc1ccccc1CCNC(=O)c1c(C)nn(CC(C)C)c1Cl,2.7%,
COc1ccc(N2CCN(C(=O)[C@@H](NC(=O)c3cc(OC)cc(OC)c3)C(C)C)CC2)cc1,2.58%,
O=C(Nc1ccc(Cl)cc1)c1cccc(OC(=S)N2CCOCC2)c1,0.659%,
Cc1ccc(C)c(N2CCN(C(=O)CCCn3c(=O)c4cccn4c4cccnc43)CC2)c1,-1.23%,

SMILES,"activity change, negative = inhibition",Potency
C[C@H](NC(=O)[C@@H]1Cc2ccccc2CN1C(=O)OC(C)(C)C)C(=O)NC1CCCC1,0.26%,
CC1CN(C(=S)Nc2ccccc2F)CC(C)O1 (stereo unspecified),5%,
COc1ccc(C(=O)CC(=O)C(=O)Nc2cc([N+](=O)[O-])ccc2OC)cc1,0.59%,
CCCCC(CC)CNCc1cccn1CCN1CCOCC1 (stereo unspecified),-4.21%,
O=C(NCCCN1CCOCC1)c1ccc2c(c1)N(Cc1cccc(F)c1)C(=O)c1ccccc1S2,76.5%,
COc1ccc2c3c(c(=O)oc2c1)C1O[C@](CCCCN2C(=O)c4ccccc4C2=O)(Cc2c1ccc1ccccc21)O3,-13% [at 11.5 µM],
COc1ccc(NC(=S)NCCNC(C)=O)cc1,-8.99%,
COc1cccc(C(=O)Nc2ccc(N3CCN(C(=O)c4ccco4)CC3)cc2)c1,-4.34%,
COc1ccc(N2CCN(S(=O)(=O)CCNC(=O)C34CC5CC(CC(C5)C3)C4)CC2)cc1,3%,
Cc1cc(C)c(NC(=O)CN2CCCCCC2)c(C)c1,-20.5%,
CC(CCc1ccc(O)cc1)NCc1ccc(Cl)cc1Cl (stereo unspecified),-4.16%,
O=C(CNc1cccc(S(=O)(=O)N2CCCCC2)c1)Nc1ccccc1F,-2.44%,
Cc1cc(Cl)ccc1OCCCC(=O)Nc1cccc(-n2cnnn2)c1,-0.924%,
COc1ccc(CCNC(=O)c2ccccc2OCc2ccccc2)cc1,-4.43%,
CCC(CC)c1nnc(NC(=O)C2CCN(C(=O)c3ccco3)CC2)s1,-6.3%,
CCOc1ccc(NC(=O)CCCCCN2C(=O)[C@@H]3Cc4ccccc4CN3C2=O)cc1,4.13%,
CC(=O)N1c2ccc(S(=O)(=O)NCCC(=O)N(C)C3CCCCC3)cc2CC1C (stereo unspecified),-7.41%,
CC(=O)N1c2ccc(S(=O)(=O)N3CCC(C(=O)N4CCN(c5ccccc5)CC4)CC3)cc2CC1C (stereo unspecified),-1.97%,
COc1ccc(Cc2n[nH]c(=S)n2NC(=O)Nc2ccc(C)cc2)cc1,,25.1 µM (active)
COc1cccc(C(=O)N/N=C(\C)c2cccc(NC(=O)c3ccc(F)cc3)c2)c1OC,-0.886%,
CC(=O)c1ccc(NC(=O)c2sc3nc4n(c(=O)c3c2C)CCCCC4)cc1,18.1%,
Cc1cc(=O)oc2c(C)c(OC(C)C(=O)NC3CCN(Cc4ccccc4)CC3)ccc12 (stereo unspecified),-6.34%,
COc1cccc(Cn2cc(/C=N/NC(=O)c3cc(O)cc(O)c3)c3ccccc32)c1,11.8%,
Cc1ccc(-c2noc(C3CCCN(C(=O)c4cccc(Cl)c4)C3)n2)o1 (stereo unspecified),2.29%,
COC(=O)c1ccc(CN2CCCC(C(=O)Nc3cccc(-n4cnnn4)c3)C2)cc1 (stereo unspecified),-5.86%,
COc1ccc(CCNCc2c(-c3ccccc3)n(C)c3ccccc23)cc1,-10.3%,

SMILES,"activity change, negative = inhibition",Potency
O=S(=O)(c1cccc(Cn2nnc(-c3ccc(F)cc3)n2)c1)N1CCOCC1,-3.65%,
O=C(C1CCC(=O)N(C2CC2)C1)N1CCN(c2ccc(Cl)cc2)CC1 (stereo unspecified),-0.926%,
COc1ccc(CN(C)C(=O)c2cc(-c3ccc(C)cc3C)nc3ccccc23)c(OC)c1OC,-0.265%,
COc1cc(Nc2nc3ccc(Cl)cc3n3cnnc23)cc(OC)c1OC,-3.17%,
COC(=O)c1cc(S(=O)(=O)N2CCN(c3cc(C)ccc3C)CC2)c[nH]1,0.607%,
Cc1ccccc1C(=O)N1CCN(c2ccc(NC(=O)c3cccs3)cc2)CC1,-3.93%,
CN(CC1CCCO1)S(=O)(=O)c1ccc(C(=O)Nc2ccc(F)cc2)cc1 (stereo unspecified),-7.38%,
CCc1ccc(NC(=O)CN2CCC(C(=O)c3ccc(OC)cc3)CC2)cc1,2.27%,
COc1cccc(NC(=O)C2CCCN(c3ncnc4c3nc3n4CCCCC3)C2)c1 (stereo unspecified),-5.89%,
Cc1[nH]c(C)c(S(=O)(=O)N2CCN(c3cccc(C(F)(F)F)c3)CC2)c1C(=O)N1CCCCC1,-1.53%,
CCOCCCNc1nc(-c2ccccc2)nc2ccccc12,-0.21%,
O=C(c1ccccc1)N1N=C(c2ccccc2O)CC1c1ccc(Br)cc1 (stereo unspecified),-12.2%,
Cc1nnc(NC(=O)C(c2ccccc2)c2ccccc2)s1,1.22%,
COc1cccc(CCNC(=O)c2cccc(NC(=O)C3=C(C)OCCS3)c2)c1,-1.35%,
CCOc1ccc(CCNC(=O)CCc2nnc3ccc(N4CCCC4)nn23)cc1OCC,13.4%,
Cc1ccc(CN2CCC(n3nccc3NC(=O)CCCc3ccccc3)CC2)o1,5.27%,
CCOc1ccc(NC(=O)CN2CCN(CC(=O)Nc3ccc(OC)cc3)CC2)cc1,-6.49%,
CCc1ccc(/C=N/NC(=O)c2nnn(-c3nonc3N)c2CN2CCc3ccccc32)cc1,1.76%,
CCCCN(CCCC)CCCNC(=O)CN1C(=O)COc2ccc(S(=O)(=O)N3CCC(C)CC3)cc21,-14.2%,
CCCn1c(C2CCCN2c2nc(-c3ccc(OC)cc3)cs2)nc2ccccc21 (stereo unspecified),46.7%,
O=C(NCCCO)c1cc2c([nH]c3ccccc32)c(-c2ccc(F)cc2)n1,-3.77%,
C=CCNc1nc(N)c([N+](=O)[O-])c(NC2CCCCC2)n1,-5.63%,
CCOc1ccc(NC(=O)C(C)N2C(=O)c3ccccc3C2=O)cc1 (stereo unspecified),1.24%,
CCOc1ccc(NC(=O)c2nc(SCC)ncc2Cl)cc1,-14.6%,
O=C(NCc1cccc(Cl)c1)C1CCC(=O)N(C2CC2)C1 (stereo unspecified),-9.91%,
CCOCCCn1c(SCC(=O)Nc2cc(OC)ccc2OC)nc2ccccc2c1=O,0.658%,

SMILES,"activity change, negative = inhibition",Potency
CC(=O)N1CCOc2ccc(S(=O)(=O)N3CCN(c4cccc(C(F)(F)F)c4)CC3)cc21,-1.07%,
COc1cc(C(=O)NCc2ccncc2)cc(Br)c1OCc1ccccc1,3.45%,
Cc1ccc2sc(N(CCN(C)C)C(=O)/C=C/c3cccs3)nc2c1C,-2.08%,
CC1CCN(C(=S)NC(=O)c2ccccc2Br)CC1,-1.98%,
C/C(=N\NC(=O)c1ccoc1C)c1ccccc1O,-2.77%,
COc1ccc(OC)c(CNC(=O)Cn2nc(C)c3c(C)n(-c4ccc(C)cc4)nc3c2=O)c1,-0.935%,
COc1ccc(N2CCN(C(=O)Cn3cnc4sc(C)c(S(=O)(=O)N5CCOCC5)c4c3=O)CC2)cc1,-1.37%,
CC1(C(=O)NNC(=S)NCC2CCCO2)CC1(Cl)Cl (stereo unspecified),3.47%,
CCc1ccc(C(CNc2nc(C(F)(F)F)nc3ccccc23)N(C)C)cc1 (stereo unspecified),-3.64%,
O=C(Nc1ccccc1N1CCCC1)c1ccc2ccccc2c1,9.01%,
COc1ccc(NS(=O)(=O)c2cc(C(=O)Nc3ccccc3C(=O)O)ccc2C)cc1,-13.3%,
CCCCCN(C(=O)CCC(=O)OCC(=O)NCc1ccc(OC)cc1)c1c(N)n(CCCC)c(=O)[nH]c1=O,-3.21%,
CCC(=O)c1cn(CCOc2ccccc2OC)c2ccccc12,2.83%,
Cc1[nH]c2ccccc2c1C(=O)CN1CC(C)CC(C)C1 (stereo unspecified),-2.63%,
COc1ccc(CC(=O)N/N=C/c2cc([N+](=O)[O-])cc(Br)c2O)cc1,-0.176%,
COc1ccccc1N1CCN(S(=O)(=O)CCNC(=O)c2ccc(OC(C)C)cc2)CC1,1.83%,
COc1ccc(C(=O)c2c(C)c(CCC#N)n3ccccc23)c(OC)c1,15.2%,
Cc1ccc(CS(=O)(=O)CCC(=O)NCc2ccc(F)cc2)cc1,-2.74%,
Cc1cc(Cl)ccc1C(=O)C1CCCN(C(=O)c2nonc2C)C1 (stereo unspecified),0.612%,
COc1ccc(CSc2nnnn2-c2ccc(O)cc2)cc1F,-0.34%,
COc1cccc(CN(C)CC(O)COC(c2ccccc2)c2ccccc2C)c1 (stereo unspecified),-1.85%,
CC(=O)c1ccc(N2CCN(C(=O)C3CCN(S(=O)(=O)c4ccc5c(c4)CC(C)N5C(=O)C4CC4)CC3)CC2)cc1 (stereo unspecified),119%,
CCOC(=O)C1(CCOC)CCN(Cc2cc3ccccc3s2)CC1,-6.13%,

# Source: PubChem BioAssay AID2675 (National Center for Advancing Translational Sciences (NCATS), 2010)
